Data on 92 compounds can be found in PubChem BioAssay AID463173 (ICCB-Longwood Screening Facility, Harvard Medical School, 2010).

Molecules are shown by their SMILES. The campaign covered roughly 52,000 compounds. About 4,300 (8.3%) were called active. The sample as a whole holds a higher share of actives than the screen did. Unmarked numbers belong to inactive results. Rule as the data show it: active = survival mostly below about 52% (no sharp cut-off); inactive = mostly above about 56%.

This experiment relates to DeltatarO mutant. The experiment can be described thus: S. aureus survival, RN4220 and DeltatarO strains – OD600, teichoic acid synthesis inhibitors, primary screen (AID 463173). The note with it: S. aureus RN4220 wild type/DeltatarO growth, OD600, 18 h, active compounds read low, screened at 18.75 µg/mL (by protocol).
On to `CC(=O)Nc1ccc(NC(=O)CCc2c(C)nc3c(c(C)nn3-c3ccccc3)c2C)cc1`, for which the survival is 107%.
The figure for `COc1cccc(NC(=O)CSc2nnc(NC(=O)NC3CCCCC3)s2)c1` is 75%.
The value for `CCC(C)Nc1nc(OC(C(F)(F)F)C(F)(F)F)nc(N(CC)CC)n1` (configuration not stated) was 80%.
The value for `O=C(Cn1c(=O)c2cccn2c2ccccc21)NCc1ccccc1F` was 84%; that for `COc1ccc(-c2cc(C(F)(F)F)nc(SCC(=O)NCCc3ccc(OC)c(OC)c3)n2)cc1` was 59%.
For the compound `COC(=O)c1ccc(C2Nc3c(C)cccc3-c3cc(C)nn32)cc1` (configuration not stated), the survival is 74%.
The figure for `COc1ccccc1NC(=O)C1=C(C)Nc2nc(SC)nn2C1c1ccccc1Cl` (configuration not stated) is 87%.
The value for `CCCc1ccc(OC(C)c2nc(-c3ccc(-n4cccc4)cc3)no2)cc1` (configuration not stated) was 52% (active).
In the case of `COc1ccc(NC(=O)CCCSc2nc(-c3ccco3)cc(C(F)(F)F)n2)cc1`, the survival was 55%.
The value for `COc1ccc2cc(CNc3ccccc3)c(=O)n(CC(=O)Nc3ccc(C)cc3C)c2c1` was 0% (active); that for `Fc1ccc(-c2noc3ncnc(NC4CCCCC4)c23)cc1` was 67%; that for `CCOC(=O)c1ccc(NC(=O)Cn2c(=O)cc(C)c3c(C)nn(-c4ccc(CC)cc4)c32)cc1` was 71%.
The value for `Cc1oc(-c2cccc(Cl)c2)nc1CN1CCC(C(=O)NCc2ccc(F)cc2)CC1` was 124%.
`CCOc1ccccc1NC(=O)CCc1c(C)nn(-c2ccc(N3CCOCC3)nn2)c1C`: the survival was 80%.
The value for `O=C(NCCc1csc(-c2ccc(F)cc2)n1)c1cccs1` was 72%; that for `CCCOc1ccc(CN2C(=O)C(=O)c3cccc(C)c32)cc1` was 39% (active).
The figure for `CCOc1ccccc1CNC(=O)c1cnc2sc(N3CCOCC3)nn2c1=O` is 67%.
The figure for `CCOc1ccc(NC(=O)c2cc(=O)c3ccc(C)c(C)c3o2)cc1` is 60%.
On to `CCCCOC(=O)CSc1nnc(-c2ccc(C)cc2)o1`, for which the survival is 12% (active).
The value for `Cc1c(-c2cccc(NC(=O)Nc3ccccc3)c2)nc2ncccn12` was 76%; that for `Cc1cccc(NC(=O)Cn2nc(-c3ccc(Cl)cc3)c3ccccc3c2=O)c1` was 142%; that for `COc1ccccc1CNC(=O)CS(=O)(=O)Cc1nc(-c2ccccc2C)oc1C` was 63%.
The figure for `COc1ccc(OCc2nnc(SCC(=O)NCc3ccco3)o2)cc1` is 85%; for `CCCCOc1ccccc1C(=O)N(Cc1cccc(F)c1)C1CCS(=O)(=O)C1` (configuration not stated) it is 75%.
Take `O=C(NCCc1csc2nc(-c3ccccc3F)nn12)C(=O)Nc1cc(F)ccc1F`: the survival was 79%.
The value for `Cc1cc(=O)n2c([nH]c3ccccc32)c1C(=O)O` was 61%; that for `COc1ccc(-c2cn3nc(SCC(=O)Nc4ccc(C)c(Cl)c4)ccc3n2)cc1` was 94%.
The figure for `CCOC(=O)c1cc(C)n(CC2CCC(C(=O)Nc3ccc(C)cc3)CC2)c1C` (configuration not stated) is 98%; for `COc1ccccc1-c1nc(SCC(=O)c2ccccc2)n[nH]1` it is 53% (active).
As to `Cc1ccc(CNC(=O)Cn2ncc3c([nH]c4ccc(C)cc43)c2=O)cc1`, the survival is 88%.
The value for `COc1cccc(NC(=O)c2oc3ccccc3c2NC(=O)c2ccccc2C)c1` was 43% (active).
The figure for `CCOc1ccc(C(=O)Nc2ccc(C(=O)OCc3cc(=O)n4c(C)csc4n3)cc2)cc1` is 88%; for `Cc1cccc(NC(=O)Cn2c(=O)n(CCC(=O)N3CCc4ccccc4C3)c(=O)c3ccccc32)c1` it is 88%; for `O=C(Nc1ccc(F)cc1)Nc1csc2c1CCCC2` it is 4% (active).
For `O=C(Nc1ccc2oc(-c3cccc4c(Br)cccc34)nc2c1)c1ccc(Br)cc1`, the survival is 71%.
The figure for `CC(=O)Nc1sc2c(c1C(N)=O)CCCC2` is 80%.
Regarding `CSc1ccc(NC(=O)N2C3CCC2CC(O)(c2cccnc2)C3)cc1` (configuration not stated), the survival was 79%.
The value for `CC(C)OCCCNC(=O)CCCn1c(SCC(N)=O)nc2c(sc3ccccc32)c1=O` was 88%; that for `CCc1ccccc1NC(=O)CN(c1cc(C(F)(F)F)ccc1Cl)S(=O)(=O)c1ccccc1` was 44% (active).
The value for `O=C(CCC1N=C2c3ccccc3N=C(SCc3cccc(Cl)c3)N2C1=O)N1CCN(c2ccccc2)CC1` (configuration not stated) was 47% (active); that for `O=C(c1cc(=O)c2cc(Cl)ccc2o1)N(Cc1ccccc1)C1CCS(=O)(=O)C1` (configuration not stated) was 51%; that for `COc1ccc(C(=O)Nc2cccc(C(=O)OCc3cc(=O)n4nc(C5CC5)sc4n3)c2)cc1` was 115%.
On to `Cc1ccc(C2C=C(c3ccc(F)cc3)Nc3nc(CCCO)nn32)cc1` (configuration not stated), for which the survival was 53%.
The figure for `Cc1cc(=O)[nH]c2c(C)c(Cl)ccc12` is 93%; for `CCc1ccccc1N1CC(c2nc3ccccc3n2CCCOc2ccc(Cl)cc2)CC1=O` (configuration not stated) it is 41% (active); for `CCOc1ccc(N(C(C)C(=O)NCCSc2ccc(C)cc2)S(C)(=O)=O)cc1` (configuration not stated) it is 45%.
The figure for `CCc1ccc(CNC(=O)C(C)n2ccc3cc(S(=O)(=O)N4CCCCCC4)ccc32)cc1` (configuration not stated) is 94%.
In the case of `O=C(Nc1ccccc1)C1CCN(S(=O)(=O)c2ccc3c(c2)CCCN3C(=O)C2CCC2)CC1`, the survival was 95%.
The figure for `O=c1oc2c(F)cc(F)cc2cc1S(=O)(=O)c1ccc(F)cc1` is 60%; for `CCOC(=O)c1ccc(NC(=O)Cn2nnc(-c3ccc(C(F)(F)F)cc3)n2)cc1` it is 87%; for `COc1ccc(C(=O)CC2(O)C(=O)N(Cc3ccccc3)c3ccc(Br)cc32)cc1` (configuration not stated) it is 50%.
The figure for `CCC(=O)N1CCc2cc(Br)cc(S(=O)(=O)N3CCC(C(=O)Nc4ccc(OC)cc4)CC3)c21` is 8% (active); for `COc1ccc(CCNC(=O)c2ccc3c(c2)N(Cc2ccc(F)cc2)C(=O)CS3)cc1OC` it is 117%; for `CCn1ccc2c(OCC(=O)Nc3ccc(C(C)=O)cc3)cccc2c1=O` it is 66%.
The value for `Cc1oc2ncnc(N3CCOCC3)c2c1C(=O)N1CCN(c2cccc(C(F)(F)F)c2)CC1` was -5% (active); that for `Cc1ccc(NC(=O)Cn2cc(S(=O)(=O)c3ccccc3)c(=O)c3cc4c(cc32)OCO4)cc1` was 97%; that for `COc1ccc(C2C=C(c3ccc(Cl)cc3)Nc3nc(NC(=O)CCC(=O)O)nn32)cc1` (configuration not stated) was 74%.
As to `COc1ccc(NC(=O)C(=O)NCC(c2cccnc2)N2CCc3ccccc32)cc1OC` (configuration not stated), the survival was 61%.
The figure for `O=c1c2ccccc2nc(-c2ccc(Cl)cc2)n1CCCCOc1ccc(F)cc1` is 45% (active); for `CC(C(=O)Nc1ccccc1)n1nnc2sc3c(c2c1=O)CCCC3` (configuration not stated) it is 61%.
The value for `CC(C)NC(=O)C1CCN(C(=O)NCc2ccccc2)CC1` was 93%; that for `CCOC(=O)c1ccccc1NC(=O)Cn1nnc2sc3c(c2c1=O)CCCC3` was 63%.
The value for `CCOC(=O)c1c(-c2ccc(C)cc2)csc1NC(=O)c1cc(-c2ccc(C)c(F)c2)on1` was 55%; that for `CCOC(=O)c1nc(Nc2cccc(C)c2)c2ccccc2n1` was 75%; that for `Cc1c(C(=O)NCc2ccc(Cl)cc2)sc2nc3n(c(=O)c12)CCCCC3` was 51% (active).
Consider `Cc1ccc2oc(C(=O)Nc3ccc(S(=O)(=O)N(C)Cc4ccccc4)cc3)cc(=O)c2c1`, for which the survival is 50%.
The value for `CCN1CCN(c2c(S(=O)(=O)c3ccc(C)c(C)c3)cnc3cc(OC)c(OC)cc23)CC1` was 75%; that for `Cc1cccc(C)c1NC(=O)c1ccc2c(c1)nnn2C1CCCC1` was -5% (active).
The value for `Cc1ccc(NC(=O)Cn2cc(S(=O)(=O)c3ccc(C)cc3)c(=O)c3cc4c(cc32)OCO4)cc1` was 58%.
The figure for `COc1cccc(NS(=O)(=O)c2ccc3[nH]cc(C(=O)NCCc4ccccc4)c(=O)c3c2)c1` is 83%; for `CCCN(C(=O)CCc1nc(-c2ccc(OC)cc2)no1)c1ccccc1F` it is 3% (active).
Take `COc1cc(C=Nc2ccc3[nH]c(=O)[nH]c3c2)ccc1OC(C)=O`: the survival is 85%.
As to `O=C(NCCCN1CCN(c2ccc(F)cc2)CC1)c1cc2c(Cl)nc3ccccc3c2s1`, the survival is 91%.
The value for `COc1ccc(-c2cc(C(=O)N3CCN(c4ccc(F)cc4)CC3)no2)cc1OC` was 57%; that for `Cc1ccc(S(=O)(=O)C2(C(=O)Nc3ccc(Cl)c(C(F)(F)F)c3)CC2)cc1` was 26%.
The figure for `CC1=C(C(=O)Nc2ccccc2)C(c2cccc(Cl)c2)n2nc(SCC(=O)c3ccc(C)cc3)nc2N1` (configuration not stated) is 52% (active).
The figure for `Cc1ccc(NC(=O)Cn2c(=O)n(CCCCC(=O)NCc3ccccc3Cl)c(=O)c3ccccc32)cc1` is 83%.
As to `CCc1cc2c(cc3c(=O)n(CC(=O)NC4CCC(C)CC4)ncn32)s1` (configuration not stated), the survival is 91%.
Take `Cn1cnc(S(=O)(=O)N2CCC(C(=O)NCc3ccccc3Cl)CC2)c1`: the survival is 118%.
The figure for `Cc1ccsc1CN1CCc2nc(Nc3ccccc3)ncc2C1` is 61%.
The figure for `O=C(NCc1ccccc1)c1cc2sccc2n1Cc1ccc(F)cc1` is 88%; for `CCS(=O)(=O)N1CCc2cc(C(=O)Nc3ccc(C)c(Cl)c3)ccc21` it is 98%.
Consider `CCOC(=O)c1cccc(NS(=O)(=O)c2cc(-c3cnc(C4CC4)o3)ccc2C)c1`, for which the survival was 90%.
Consider `Cc1ccc(Sc2c(C)nn(C(=O)COc3ccccc3)c2C)cc1`, for which the survival is 25% (active).
The figure for `Cc1ccc(C(=O)O)cc1NC(=O)c1nsc2ccccc12` is 103%.
The figure for `Cc1ccc(C(=O)N2CCC(C)CC2)cc1NC(=O)c1nsc2ccccc12` is 96%; for `COc1ccc(Cn2c(=O)c3ccccc3n3c(-c4ccc(C)cc4)nnc23)cc1` it is 90%.
On to `O=c1oc(-c2cccc3ncccc23)nn1Cc1ccccc1F`, for which the survival was 102%.
Turning to `COc1cc2c(cc1NC(=O)COc1ccc(Br)c(C)c1)oc1ccccc12`, the survival was 49%.
The figure for `CCCCN(CC)c1nc(-c2ccccc2F)nc2ccccc12` is 94%; for `Cc1ccccc1CSc1nc2ccsc2c(=O)n1CCC(C)C` it is 68%; for `COc1ccc(C2C=C(c3ccccc3)Nc3nc(NC(=O)c4ccc(C)cc4)nn32)cc1` (configuration not stated) it is 44% (active).
